# Screens as filed in PubChem BioAssay.
# Shown are actives, neighbours in structure and some others; about 0.92% of the full set was active somewhere.
# LAP4 TOR yeast = modulators of LAP4-GFP expression in yeast, primary screen, S. cerevisiae, multiplex flow cytometry, MLPCN library. 3 h; median GFP as percent of DMSO wells. 320,000 tested, 0.34% active. GFP response vs DMSO, % at 10 µM;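 active = GFP response vs DMSO above a set limit, about the screen mean plus 3 SD, cut at about 150% in these data; inconclusive = under 70 cell events counted for the yeast strain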
# CIT2-GFP yeast = modulators of CIT2-GFP expression in yeast, primary screen, S. cerevisiae, GFP fusion, multiplex flow cytometry, MLPCN library; GFP response vs DMSO, % at 10 µM; S. cerevisiae CIT2-GFP strain, 3 h; 100 means same as DMSO wells; AID 2029, 2009; 320,000 tested, 0.065% active;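 active = GFP response relative to DMSO above a set limit, near the screen mean plus 3 SD, cut at about 150% in these data; inconclusive = Fewer than 70 cells measured for a yeast strain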;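 also: ratio of well median GFP fluorescence to mean of DMSO wells on the plate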
# MEP2 TOR yeast = modulators of MEP2-GFP levels in yeast, primary screen, S. cerevisiae, multiplex flow cytometry, MLPCN library. GFP response vs DMSO, % at 10 µM. S. cerevisiae MEP2-GFP strain, 3 h; 100% = DMSO control level. 330,000 tested, 0.51% active;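 active = GFP response versus DMSO above a set limit, roughly screen mean plus 3 SD, cut at about 180% in these data; inconclusive = fewer than 70 cells counted for a yeast strain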;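 also: median GFP fluorescence of the barcode-gated MEP2-GFP cells per well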
# AGP1-GFP MLPCN = modulators of AGP1-GFP expression in yeast TOR pathway, primary screen, cell-based, multiplex flow cytometry, S. cerevisiae, MLPCN library; 3 h; GFP as percent of DMSO wells; GFP response vs DMSO, % at 10 µM; 320,000 tested, 0.02% active; AID 2066, 2009;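 active = GFP response relative to DMSO above a set limit, near screen average plus 3 SD, cut at about 150% in these data; inconclusive = fewer than 70 cells counted for the yeast strain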;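 also: median GFP channel fluorescence of the gated AGP1 strain per well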
# RPL19A TOR yeast = RPL19A-GFP expression modulators in yeast, primary screen, cell-based, S. cerevisiae, multiplex flow cytometry, MLPCN. S. cerevisiae RPL19A-GFP strain, 3 h; active compounds read low. percent response vs DMSO, % at 10 µM. 330,000 tested, 0.3% active. AID 2025, 2009;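 active = percent response vs DMSO below 50%; inconclusive = fewer than 70 events counted for the yeast strain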;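 also: median channel GFP fluorescence of the barcoded RPL19A-GFP strain; ratio of sample median GFP to plate DMSO average so 100% = DMSO; lower means less RPL19A-GFP as with rapamycin TOR inhibition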
# Active calls of the source: *; ? = inconclusive; nt = no result shown; [ ] = another dose, or the depositor's remark.
SMILES,LAP4 TOR yeast,CIT2-GFP yeast,MEP2 TOR yeast,AGP1-GFP MLPCN,RPL19A TOR yeast
CCCC[n+]1c2ccccc2cc2ccccc21,105,?,234*[may fluoresce violet],20,61
Cc1onc(-c2ccccc2)c1C(=O)NNC(=S)NC(=O)c1ccc(Cl)cc1Cl,100,106,105,104,105
Nc1nc2ccc(C(=O)NC3CCCCC3)cc2s1,84,85,88,83,84
CCN1CCN(C(=O)C2CCN(c3nnc(C)c4c(C)n(-c5ccc(C)cc5)nc34)CC2)CC1,143,156*,140,97,107
CCN1/C(=C\C(=S)Nc2ccccc2)Sc2ccccc21,146,98,97,98,91
COc1ccccc1CNC(=O)CN(c1ccc(C)cc1)S(=O)(=O)c1c(C)noc1C,86,96,104,98,97
CCOC(=O)N1CCN(c2nc(-c3ccccc3)c3ccccc3n2)CC1,117,106,113,108,100
COc1ccc2cc(/C(C)=N/NC(=O)c3cc(-c4cccnc4)nc4ccccc34)ccc2c1,96,102,106,104,105
O=C(COc1ccc([N+](=O)[O-])cc1)Nc1ccc2c(c1)nc1n2CCOC1,48,?,203*[may fluoresce violet],?,11*[may fluoresce violet]
Cc1cccn2c(=O)c3cc(C(=O)NCC4CCCO4)c(=N)n(CCN4CCOCC4)c3nc12 (configuration not stated),91,?,605*[may fluoresce violet],?,49*[may fluoresce violet]
NNC(=O)Cn1c(-c2ccccn2)nc2ccccc21,94,104,104,99,104
CCN(CC(=O)Nc1c(F)cccc1F)C(=O)c1ccc(N2CCCCC2)c([N+](=O)[O-])c1,103,98,97,103,102
CCCCn1c(N)c(N(CC(C)C)C(=O)CSc2nnc(C)n2-c2ccc(OC)cc2)c(=O)[nH]c1=O,109,102,101,106,100
Cc1[nH]n(-c2ccccc2)c(=O)c1/C=N/Nc1nncc(-c2ccccc2)n1,271*,89,113,88,89
Cc1ccc(C(NC(=O)C(C)C)c2cc([N+](=O)[O-])c3cccnc3c2O)cc1 (configuration not stated),88,86,95,85,94
O=C(OC(c1ccc(NS(=O)(=O)c2ccccc2)cc1)(C(F)(F)F)C(F)(F)F)c1ccccc1,112,92,194*,91,98
O=C(CN1C(=O)CSc2ccc(S(=O)(=O)N3CCOCC3)cc21)NCCCN1CCOCC1,?,?,?,?,23*[may fluoresce violet]
COc1cccc(/C=N/N=C(\N)c2nonc2N)c1O,90,86,90,87,88
CCCS(=O)(=O)Nc1cccc(-c2ccc3nnc(C)n3n2)c1,75,96,100,99,93
CC(=O)Nc1ccc(S(=O)(=O)Nc2cccc(-c3cn4c(n3)SCC4)c2)cc1,66,?,130,15,45*[may fluoresce violet]
Cc1cccc(Sc2c(C=O)c3ccccc3n2C)c1,55,?,228*[may fluoresce violet],?,65
O=C(NCC1CCCO1)c1sc(=S)n2c1[nH]c(=O)c1ccc(C(=O)N3CCCCC3)cc12 (configuration not stated),96,?,206*[may fluoresce violet],?,42*[may fluoresce violet]
O=C(O)c1ccc(NS(=O)(=O)c2cc(Cl)sc2Cl)cc1,78,?,710*[may fluoresce violet],?,41*[may fluoresce violet]
COc1ccccc1C1Nc2ccccc2NC2=C1C(=O)CC(C)(C)C2 (configuration not stated),95,?,627*[may fluoresce violet],?,38*[may fluoresce violet]
N/C(Cc1ccc(Cl)cc1)=N\OC(=O)c1ccc2ccccc2c1,98,102,108,103,107
SMILES,LAP4 TOR yeast,CIT2-GFP yeast,MEP2 TOR yeast,AGP1-GFP MLPCN,RPL19A TOR yeast
Cc1cc(NC(=O)c2cccc(S(=O)(=O)N3CCOCC3)c2)no1,106,?,536*[may fluoresce violet],nt,40*[may fluoresce violet]
COc1ccc(COc2ccc(C3C(S(=O)(=O)c4ccccc4)CON3C)cc2OC)cc1 (configuration not stated),94,97,89,101,97
COc1ccc(CNc2ncnc3sccc23)cc1,115,94,132,118,115
CC(C)Cn1c(N)c(C(=O)COC(=O)c2cc(C(F)(F)F)nc3c(C(F)(F)F)cccc23)c(=O)n(C)c1=O,104,102,102,107,102
COC(=O)c1ccc(OC(C)C(=O)c2ccc(C)cc2)cc1 (configuration not stated),94,95,89,97,99
COC(=O)c1ccc(CN(c2ccc(C(=O)O)c(O)c2)S(=O)(=O)c2ccc(Cl)c([N+](=O)[O-])c2)cc1,90,104,107,95,106
COc1cccc(N=CC2=C(O)CCCC2=O)c1,106,92,102,99,93
Cc1ccccc1/C=C/C(=O)c1ccc([N+](=O)[O-])o1,222*[may fluoresce violet],?,165,16,67
O=C1N(Cc2ccccc2)CCCC12CCCN(Cc1ccccc1)C2=O,79,?,273*[may fluoresce violet],?,34*[may fluoresce violet]
Cc1c(NC(=O)/C=C/c2cn(-c3ccccc3)nc2-c2ccccc2)c(=O)n(-c2ccccc2)n1C,87,?,175*[may fluoresce violet],nt,64
COc1cc(/C=N/n2cnnc2)ccc1OCCOc1ccccc1,90,?,262*[may fluoresce violet],29,nt
COc1ccc(-c2nnc(SCC(=O)NC3CCCCC3)o2)cc1,98,?,200*[may fluoresce violet],32,62
Cc1cc(SCC(=O)Nc2c(C)n(C)n(-c3ccccc3)c2=O)nc2ccccc12,97,99,94,100,96
CCN(CC)CCNC(=O)Cn1c(-c2ccccn2)nc2ccccc21,144,128,180*,103,99
N=c1c(C(=O)NCC2CCCO2)cc2c(=O)n3ccccc3nc2n1Cc1ccc(F)cc1 (configuration not stated),59,?,179*[may fluoresce violet],?,14*[may fluoresce violet]
N#Cc1c(C(F)(F)F)cc(-c2cccs2)nc1SCC(=O)O,102,104,95,102,113
COC(=O)c1cc(NC(=O)CN(C)C2CCS(=O)(=O)C2)cc(C(=O)OC)c1 (configuration not stated),96,110,107,106,101
Cc1ccn2c(NC3CCCC3)c(-c3ccncc3)nc2c1,97,102,96,99,92
O=S(=O)(NCCCCNS(=O)(=O)c1ccc(F)cc1)c1ccc(F)cc1,108,97,98,99,97
CCOC(=O)c1ccc(N2CCOCC2)c(NS(=O)(=O)c2ccc(F)cc2)c1,107,168*[may fluoresce green],111,119,95
S=C(Nc1ccccc1Cl)N(Cc1ccccc1)Cc1ccccn1,99,92,97,97,96
O=C(Nc1ccc2c(c1)OCO2)C1CCN(S(=O)(=O)c2ccc3c(c2)OCCO3)CC1,98,105,98,108,100
